Where “and” joins values, the source holds several entries; their conditions need not be identical. Identical values can stand only once. Records with an inconclusive call do not appear. Unmarked numbers belong to inactive results. Calls of active or inactive are those of the source. The call rests on the fitted dose curve; in most records, active means well fitted curve in the direction sought with a large enough effect; inconclusive means small, poorly fitted or top-dose-only effect, or another doubt; inactive means no such curve, though single readings can be large; an effect the other way counts as inactive or inconclusive.

In one experiment the test system is TAB113. The experiment in a line: qHTS profiling for inhibitors of Plasmodium falciparum proliferation (AID 504749). Further: nearly all actives have a fitted effect of over 60% in size. Further: potency means the concentration at half of the fitted maximal effect. The note with it: P. falciparum in erythrocytes, SYBR Green DNA, 72 h; series mostly up to 28.7 µM. The procedure, abridged: (§1)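 Readout was DNA-dye fluorescence from lysed cultures, ex 485/em 535 nm. Parasitized red cells had grown 72 h with compound; data scaled between 0.29 uM artemisinin and DMSO wells and corrected using vehicle-only plates.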
For orientation: In qHTS, concentration-response curves come from the screen itself.

For a further experiment, the system named is W2. Described as above. The note with it: P. falciparum in erythrocytes, SYBR Green DNA, 72 h; series mostly up to 28.7 µM. The procedure, abridged: as §1
In the next experiment the test system is CRL-7250. The experiment in a line: Cytotoxic Profiling of Annotated Libraries Using Quantitative High-Throughput Screening (AID 1296008). Further: nearly all actives have a fitted effect of over 60% in size. Further: potency means the concentration at half of the fitted maximal effect. On max response: on the % scale 0 is the no-effect control and ±100 the full control effect. The note with it: Five cell lines viability, CellTiter-Glo ATP luminescence, 48-72 h; max response: stronger effect = lower value. The method, boiled down:
(§2)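 Cells exposed to compounds for 48 or 72 hr at 37 degrees Celsius. Viability read as ATP-coupled luminescence with CellTiter-Glo after 10 min at room temperature.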

The next experiment relates to HEK293. The experiment is described as above. The note with it: Five cell lines viability, CellTiter-Glo ATP luminescence, 48-72 h; max response: stronger effect = lower value. The procedure, abridged: as §2
For experiment [1], the system named is HaCat. The experiment is described as above. The note with it: Five cell lines viability, CellTiter-Glo ATP luminescence, 48-72 h; max response: stronger effect = lower value. The method, boiled down:
as §2
Background: ATP-based viability assays read luminescence as a measure of living cells.

The test system of another experiment is KB-3-1. Described as above. The following applies: Five cell lines viability, CellTiter-Glo ATP luminescence, 48-72 h; max response: stronger effect = lower value. The method, boiled down: as §2
For another experiment, the system named is NIH3T3. The experiment is described as above. The following applies: Five cell lines viability, CellTiter-Glo ATP luminescence, 48-72 h; max response: stronger effect = lower value. The method, boiled down: as §2
The subject of experiment [2] is HACAT. The experiment in a line: qHTS assay to identify novel small-molecules to repurpose for Merkel cell carcinoma treatment (AID 1296009). Further: nearly all actives have a fitted effect of over 60% in size. The following applies: MCC and control cell lines, CellTiter-Glo viability, 72 h; at 44.8 µM (top of the series) unless noted. The method, boiled down: (§3)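 Cells were incubated with compound for 72 hr at 37 degree celsius before CellTiter-Glo addition. Luminescence was normalized with no-cell wells as full cytotoxicity and DMSO as baseline.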

For another experiment, the system named is MCC-13. The description is as above. The note with it: MCC and control cell lines, CellTiter-Glo viability, 72 h; series mostly up to 46 µM. The procedure, abridged:
as §3

For a further experiment, the system named is MCC-26. The experiment is described as above. The following applies: MCC and control cell lines, CellTiter-Glo viability, 72 h; series mostly up to 46 µM. The method, boiled down: as §3
A further experiment concerns MKL-1. The experiment is described as above. The following applies: MCC and control cell lines, CellTiter-Glo viability, 72 h; series mostly up to 46 µM. The method, boiled down:
as §3

The subject of another experiment is MKL-2. The experiment is described as above. The note with it: MCC and control cell lines, CellTiter-Glo viability, 72 h; series mostly up to 46 µM. The procedure, abridged: as §3
A further experiment has as its system UISO. The description is as above. The following applies: MCC and control cell lines, CellTiter-Glo viability, 72 h; series mostly up to 46 µM. The method, boiled down:
as §3

A further experiment relates to C33A. In words: Primary qHTS to identify gynecologic anti-cancer compounds using libraries of approved drugs and bioactive compounds (AID 1345084). Further: on the % scale 0 is the no-effect control and ±100 the full control effect; nearly all actives have a fitted effect of over 55% in size. The note with it: Gynecologic cancer cell panel viability, ATPlite luminescence, 48 h; series mostly up to 57.5 µM. The procedure, abridged: (§4)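 Measured: luminescence after ATPlite addition (15 min, RT). Exposure: 48 h, 37 C, 5% CO2.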

The next experiment concerns CAOV3. The experiment is described as above. The following applies: Gynecologic cancer cell panel viability, ATPlite luminescence, 48 h; series mostly up to 57.5 µM. The procedure, abridged: as §4
In a further experiment the test system is WaGa. The experiment in a line: qHTS assay to identify novel small-molecules to repurpose for Merkel cell carcinoma treatment (AID 1296009). Further: nearly all actives have a fitted effect of over 60% in size. The note with it: MCC and control cell lines, CellTiter-Glo viability, 72 h; series mostly up to 46 µM. The method, boiled down: as §3
Another experiment relates to TAB109. In words: qHTS profiling for inhibitors of Plasmodium falciparum proliferation (AID 504749). Further: nearly all actives have a fitted effect of over 60% in size. Further: potency means the concentration at half of the fitted maximal effect. The note with it: P. falciparum in erythrocytes, SYBR Green DNA, 72 h; series mostly up to 28.7 µM. The method, boiled down:
as §1

The test system of another experiment is TAB165. The experiment is described as above. The note with it: P. falciparum in erythrocytes, SYBR Green DNA, 72 h; series mostly up to 28.7 µM. The method, boiled down: as §1

`CCN(CC)CCOc1ccccc1C(=O)CCc1ccccc1`: the Potency result with TAB113, with MCC-13, in the experiment with MCC-26, in the experiment on MKL-1, with MKL-2 and in the experiment on UISO was “inactive” in each case. Also, the Potency entry in the experiment on C33A is “inactive”. Also, the results for the Potency in the experiment with W2 and in the experiment with HEK293 were 2.13 µM (active) and 11.9 µM (active), respectively. The max response in the experiment with CRL-7250 was -0.916%; with KB-3-1, -2.43%; with NIH3T3, -3.4%. For the same compound, the call in the experiment with HaCat [1] and with HACAT [2] was inactive.
As for `O=C1[C@H](CC[C@H](O)c2ccc(F)cc2)[C@@H](c2ccc(O)cc2)N1c1ccc(F)cc1`, the max response in the experiment on CRL-7250 was 1.5%; in the experiment on HaCat [1], -6.94% and -19.1%; in the experiment on KB-3-1, -8.72% and 5.64%; in the experiment with NIH3T3, -18.6% and -29.1%. Further, in the experiment on CRL-7250, the call was inactive. In addition, the Potency result in the experiment with MCC-13, in the experiment on MCC-26, with MKL-1, in the experiment on MKL-2, in the experiment with UISO and in the experiment with C33A was “inactive” throughout. For the same compound, the Potency result in the experiment on CAOV3 is “inactive”.
As to `CC(C(=O)O)c1cccc(Oc2ccccc2)c1` (stereo not given), the max response was -6.67% in the experiment on CRL-7250; -4.21% in the experiment with HEK293; -15.2% in the experiment on HaCat [1]; -5.06% with KB-3-1; -0.596% with NIH3T3. Also, the Potency entry in the experiment on MCC-13, in the experiment on MCC-26, in the experiment with MKL-1, with MKL-2, in the experiment on UISO and with WaGa was “inactive” each time. For the same compound, the Potency result in the experiment with C33A and with CAOV3 was “inactive” in each case.
Take `COC(=O)C(c1ccccc1Cl)N1CCc2sccc2C1` (stereo not given): the max response with CRL-7250 was -10.1%; in the experiment on HEK293 it was 4.89%; in the experiment on HaCat [1], 4.22%; with KB-3-1 it was -8.1%; in the experiment on NIH3T3 it was -4.69%. Besides, the Potency result in the experiment with MCC-13, in the experiment with MCC-26, in the experiment on MKL-1, in the experiment on MKL-2, in the experiment on UISO and with WaGa was “inactive” throughout. Also, the Potency entry in the experiment on C33A and in the experiment with CAOV3 was “inactive” throughout.
Consider `CCCCCCCCCCCCCCCC(=O)O`, for which the Potency entry with TAB109, in the experiment with TAB113, in the experiment on TAB165, with W2, in the experiment on MCC-13 and in the experiment with MCC-26 was “inactive” throughout. Besides, the Potency entry in the experiment with MKL-1, with MKL-2, with UISO, in the experiment on WaGa, with C33A and in the experiment on CAOV3 was “inactive” throughout. Further, the max response in the experiment with CRL-7250 was -4.95%; with HEK293, -5.26%; in the experiment on HaCat [1] it was -1.81%; in the experiment with KB-3-1 it was 2.75%; in the experiment with NIH3T3, 4.34%.
Take `NS(=O)(=O)c1cc2c(cc1Cl)NC(CC1CCCC1)NS2(=O)=O` (stereo not given): the max response in the experiment with CRL-7250 was -2.46%; in the experiment on HEK293, -7.58%; in the experiment on HaCat [1], -5.14%; with KB-3-1 it was 7.67%; in the experiment with NIH3T3 it was 2.98%. Further, the Potency result with MCC-13, in the experiment with MCC-26, with MKL-1, with MKL-2, with UISO and in the experiment on WaGa was “inactive” in each case. Besides, the Potency entry in the experiment on C33A and in the experiment with CAOV3 was “inactive” each time.
`C/C=C/c1ccc(O)c(OC)c1`: the Potency result with TAB109, with TAB113, with TAB165, in the experiment with W2, with MCC-13 and in the experiment with MCC-26 was “inactive” in each case. For the same compound, the Potency entry in the experiment on MKL-1, with UISO, with WaGa and in the experiment with C33A was “inactive” each time. Further, the max response in the experiment on CRL-7250 is -0.654%; with HEK293, -2.94%; with KB-3-1 it was -3.67%; with NIH3T3 it was -0.28%. In addition, the call in the experiment on HaCat [1] and in the experiment with HACAT [2] was inactive.
Take `Cc1ccc(-c2ncc(Cl)cc2-c2ccc(S(C)(=O)=O)cc2)cn1`: the max response in the experiment on CRL-7250 is -1.19%; with HEK293, 4.1%; in the experiment with HaCat [1] it was -27.8%; in the experiment with KB-3-1, -5.38%; in the experiment with NIH3T3, -3.08%. The Potency entry in the experiment on MCC-13, with MCC-26, in the experiment with MKL-1, with MKL-2, in the experiment with UISO and with WaGa was “inactive” throughout. In the experiment with C33A, the Potency entry was “inactive”.

For the origin of these results see PubChem BioAssay (NCATS).
